The nature of this assay: modulators of mitochondrial supercomplex assembly, cell-based, luminescence, Hoechst nuclei count (AID 1645838).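 For all read-outs here: control cybrid cells.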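 For z-score: higher means more mitochondrial supercomplex formation.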 The note with it: Cells, luminescence/Hoechst cell count ratio, supercomplex reporter; for z-score: stronger effect = higher value; for cell count: measured here: cell number, Hoechst nuclei count; for outcome: library stock 10 mM.
[1] abbreviates: library stock concentration (final well concentration not given) 80 uM.
Where [2] appears, read: library stock concentration (final well concentration not given) 400 uM.
The mark [3] stands for this setting: library stock concentration (final well concentration not given) 2 mM.
The mark [4] stands for this setting: library stock concentration (final well concentration not given) 10 mM.

Among all 2,000 compounds or so, about 100 (5%) were called active. Cut-off read from the data, not from the text of the source: active = z-score above about 2; inactive = the rest. What follows is part of a selection rich in actives, with near analogues and random picks from the rest.

Regarding `COC(=O)CCCCCC[C@@H]1[C@@H](CCC(O)C#Cc2ccccc2F)[C@H](O)C[C@@H]1O` (stereo partly drawn), the z-score is -0.523 (inactive) and the cell count was found to be 5390.
The corresponding values for `CCCCC[C@H](O)/C=C/[C@@H]1[C@H]2C[C@H](CCCCC(=O)O)O[C@H]2C[C@H]1O` are 0.18 (inactive) and 5310.
Consider `COc1cc(N2CCC(C(N)=O)CC2)ccc1Nc1nc(N)c(Cl)c(Nc2ccccc2S(=O)(=O)C(C)C)n1`, for which the z-score is -0.397 (inactive) under setting [1], -0.357 (inactive) under setting [2], -0.497 (inactive) under setting [3] and -0.438 (inactive) under setting [4]. The cell count under setting [1] was 5060, the cell count under setting [2] was found to be 4660, the cell count under setting [3] amounted to 4640 and the cell count under setting [4] is 4760.
Consider `C#Cc1cccc(Nc2ncnc3cc4c(cc23)OCCOCCOCCO4)c1`, for which the z-score is, setting by setting: under setting [1], -0.401 (inactive); under setting [2], -0.555 (inactive); under setting [3], -0.372 (inactive); under setting [4], -0.218 (inactive). For the same compound, the cell count by setting is: under setting [1], 5760; under setting [2], 5920; under setting [3], 5800; under setting [4], 5980.
Consider `C#Cc1cccc(Nc2ncnc3cc(OCCOC)c(OCCOC)cc23)c1`, for which the z-score runs as follows: under setting [1], 0.334 (inactive); under setting [2], 0.287 (inactive); under setting [3], -0.186 (inactive); under setting [4], 2.02 (active). Moreover, the cell count is, setting by setting: under setting [1], 5220; under setting [2], 5400; under setting [3], 5470; under setting [4], 3820.
As to `COc1cc2ncnc(Nc3cc(Br)c(O)c(Br)c3)c2cc1OC`, the z-score under setting [1] is -0.757 (inactive), the z-score under setting [2] is -0.502 (inactive), the z-score under setting [3] was -0.971 (inactive) and the z-score under setting [4] is -0.687 (inactive). Also, the cell count was 4740 under setting [1], 4630 under setting [2], 5420 under setting [3] and 5090 under setting [4].
On to `C[C@H](N)C(=O)CCCCCC(=O)O`, for which the z-score is -0.273 (inactive) and the cell count worked out at 5410.
The corresponding values for `NCCCNCCCCN(CCCN)[N+]([O-])=NO` are 1.09 (inactive) and 5110.
The corresponding values for `COc1ccc2cc(CC(=O)O)ccc2c1` are -0.782 (inactive) and 5780.
Taken in the same sequence, the figures for `CCCCC[C@H](O)/C=C/[C@H]1CC[C@H](O)[C@@H]1CCCCCCC(=O)O` were -0.59 (inactive) and 5510.
As for `CNC(=O)Nc1ccc(-c2nc(N3CC4CCC(C3)O4)c3cnn(C4CCC5(CC4)OCCO5)c3n2)cc1`, the outcome was “inactive; censored for cell count”. Besides, under setting [1], the z-score was 1.01 (inactive) and the cell count came to 2180. Moreover, under setting [2], the z-score is 1.56 (inactive) and the cell count was found to be 1780. Also, under setting [3], the z-score is 1.64 (inactive) and the cell count worked out at 1600.
Consider `CN(C)C1CCN(C(=O)c2ccc(NC(=O)Nc3ccc(-c4nc(N5CCOCC5)nc(N5CCOCC5)n4)cc3)cc2)CC1`, for which the outcome is “inactive; censored for cell count”. Under setting [1], the z-score was -0.0957 (inactive) and the cell count was 5680. Besides, under setting [2], the z-score was 0.581 (inactive) and the cell count amounted to 4160. Besides, under setting [3], the z-score is 2.23 (active) and the cell count stood at 1900.
For the compound `O=C(Nc1ccccc1)Nc1ccc(-c2ccc(C(=O)C3CCCC3C(=O)O)cc2)cc1` (stereo not drawn), the z-score is -0.37 (inactive) under setting [1], -0.219 (inactive) under setting [2], -0.285 (inactive) under setting [3] and -0.46 (inactive) under setting [4]. Besides, the cell count runs as follows: under setting [1], 5980; under setting [2], 5880; under setting [3], 6590; under setting [4], 5760.
Take `CC(C)CCC[C@@H](C)[C@H]1CC[C@H]2[C@@H]3CC(=O)[C@@]4(O)C[C@@H](O)CC[C@]4(C)[C@H]3CC[C@]12C`: the z-score is 0.076 (inactive) and the cell count amounted to 4620.

Values taken from PubChem BioAssay AID1645838 (ICCB-Longwood Screening Facility, Harvard Medical School, 2021).
